Test results published in the supplement of paper PMC9262897, “Low-cost anti-mycobacterial drug discovery using engineered E. coli” (Nature Communications, 2022).
Counter-ions that a name gives are not always drawn. ± gives the standard deviation of the averaged measurements.

These compounds were tested on E. coli TESEC Mtb DapB (assay: growth (OD600 after 10 h); higher = more growth (less inhibition)). Details: arabinose induction (level): High; compound 0.1 mM; raw OD600 reference: median of DMSO wells […], cell-free background 0.041.
Protocol: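 TESEC E. coli strains in which the native enzyme is deleted and replaced by arabinose-inducible Mtb Asd, DapB, CysH or TrpD, each grown in its selective medium. Strains were screened against the Prestwick library at 0.1 mM and 1% DMSO in 384-well format at low and high arabinose induction. Growth is read as OD600 after 10 h in triplicate.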
Work on `O=C(Cn1ccnc1[N+](=O)[O-])NCCO` [Etanidazole] yielded a growth of 0.202 ± 0.006.
Compound `CCN(CC)CCNC(C(=O)OCCC(C)C)c1ccccc1` (stereo not given) [Camylofine chlorhydrate] has a growth of 0.153 ± 0.013.
Work on `C[C@]12CCC(=O)C=C1CC[C@@H]1[C@@H]2C(=O)C[C@@]2(C)[C@H]1CC[C@]2(O)C(=O)CO` [Cortisone] yielded a growth of 0.19 ± 0.0096.
For `Cc1onc(-c2ccccc2)c1C(=O)N[C@@H]1C(=O)N2[C@@H]1SC(C)(C)[C@@H]2C(=O)O` [Oxacillin sodium], the growth was 0.192 ± 0.0086.
With `Oc1c(Cl)cc(Cl)c(Cl)c1Cc1c(O)c(Cl)cc(Cl)c1Cl` [Hexachlorophene] the growth was 0.0536 ± 0.0015.
`Cc1cnc(NC(=O)C2=C(O)c3ccccc3S(=O)(=O)N2C)s1` [Meloxicam] was tested, and the growth was 0.201 ± 0.021.
For `S=c1[nH]cnc2nc[nH]c12` [Mercaptopurine], the growth was 0.202 ± 0.01.
For `O=C(CCCN1CC=C(n2c(=O)[nH]c3ccccc32)CC1)c1ccc(F)cc1` [Droperidol], the growth was 0.184 ± 0.015.
For `CC(C)NCC(O)c1ccc(NS(C)(=O)=O)cc1` (stereo not given) [Sotalol hydrochloride], the growth was 0.181 ± 0.016.
`Cn1c([N+](=O)[O-])cnc1COC(N)=O` [Ronidazole] showed a growth of 0.187 ± 0.0036.
With `CCCCC[C@H](O)/C=C/[C@H]1[C@H](O)CC(=O)[C@@H]1CCCCCCC(=O)O` [Alprostadil] the growth was 0.154 ± 0.008.
With `CCCC1C(=O)N2C(N(C)C)=Nc3ccc(C)cc3N2C1=O` (stereo not given) [Azapropazone] the growth was 0.185 ± 0.015.
`CN1CCN(C2=Nc3ccccc3Oc3ccc(Cl)cc32)CC1` [Loxapine succinate] was tested, and the growth was 0.19 ± 0.0079.
Work on `O=C(O)CCC(=O)Nc1ccc(S(=O)(=O)Nc2nccs2)cc1` [Succinylsulfathiazole] yielded a growth of 0.196 ± 0.024.
Compound `CCOc1ccc2c(c1)C(C)=CC(C)(C)N2` [Ethoxyquin] has a growth of 0.196 ± 0.0042.
`CC1(C)S[C@@H]2[C@H](NC(=O)[C@H](NC(=O)N3CCNC3=O)c3ccccc3)C(=O)N2[C@H]1C(=O)O` [Azlocillin sodium salt] gave a growth of 0.177 ± 0.015.
With `O=P(O)(O)C(O)(Cc1cccnc1)P(=O)(O)O` [Risedronic acid monohydrate] the growth was 0.192 ± 0.014.
`O=C(OCCOCCO)c1ccccc1Nc1cccc(C(F)(F)F)c1` [Etofenamate] gave a growth of 0.0997 ± 0.078.
`CC(=O)O[C@]1(C(C)=O)CC[C@H]2[C@@H]3C=C(Cl)C4=CC(=O)CC[C@]4(C)[C@H]3CC[C@@]21C` [Chlormadinone acetate] was tested, and the growth was 0.0988 ± 0.0082.
For `CC(CN(C)C)CN1c2ccccc2Sc2ccccc21` (stereo not given) [Trimeprazine tartrate], the growth was 0.192 ± 0.0094.

Same assay, conditions: arabinose induction (level): Low; compound 0.1 mM; raw OD600 reference: median of DMSO wells 0.227, cell-free background 0.041
Work on `O=C(Cn1ccnc1[N+](=O)[O-])NCCO` [Etanidazole] yielded a growth of 0.232 ± 0.0081.
`CCN(CC)CCNC(C(=O)OCCC(C)C)c1ccccc1` (stereo not given) [Camylofine chlorhydrate] gave a growth of 0.171 ± 0.016.
Work on `C[C@]12CCC(=O)C=C1CC[C@@H]1[C@@H]2C(=O)C[C@@]2(C)[C@H]1CC[C@]2(O)C(=O)CO` [Cortisone] yielded a growth of 0.223 ± 0.023.
`Cc1onc(-c2ccccc2)c1C(=O)N[C@@H]1C(=O)N2[C@@H]1SC(C)(C)[C@@H]2C(=O)O` [Oxacillin sodium] gave a growth of 0.243 ± 0.046.
For `Oc1c(Cl)cc(Cl)c(Cl)c1Cc1c(O)c(Cl)cc(Cl)c1Cl` [Hexachlorophene], the growth was 0.053 ± 0.00044.
With `Cc1cnc(NC(=O)C2=C(O)c3ccccc3S(=O)(=O)N2C)s1` [Meloxicam] the growth was 0.195 ± 0.0074.
`S=c1[nH]cnc2nc[nH]c12` [Mercaptopurine] was tested, and the growth was 0.211 ± 0.004.
For `O=C(CCCN1CC=C(n2c(=O)[nH]c3ccccc32)CC1)c1ccc(F)cc1` [Droperidol], the growth was 0.206 ± 0.029.
Work on `CC(C)NCC(O)c1ccc(NS(C)(=O)=O)cc1` (stereo not given) [Sotalol hydrochloride] yielded a growth of 0.221 ± 0.016.
`Cn1c([N+](=O)[O-])cnc1COC(N)=O` [Ronidazole] showed a growth of 0.253 ± 0.031.
`CCCCC[C@H](O)/C=C/[C@H]1[C@H](O)CC(=O)[C@@H]1CCCCCCC(=O)O` [Alprostadil] showed a growth of 0.177 ± 0.032.
`CCCC1C(=O)N2C(N(C)C)=Nc3ccc(C)cc3N2C1=O` (stereo not given) [Azapropazone] showed a growth of 0.206 ± 0.025.
Compound `CN1CCN(C2=Nc3ccccc3Oc3ccc(Cl)cc32)CC1` [Loxapine succinate] has a growth of 0.248 ± 0.079.
In the case of `O=C(O)CCC(=O)Nc1ccc(S(=O)(=O)Nc2nccs2)cc1` [Succinylsulfathiazole], the growth is reported as 0.258 ± 0.028.
In the case of `CCOc1ccc2c(c1)C(C)=CC(C)(C)N2` [Ethoxyquin], the growth is reported as 0.205 ± 0.024.
`CC1(C)S[C@@H]2[C@H](NC(=O)[C@H](NC(=O)N3CCNC3=O)c3ccccc3)C(=O)N2[C@H]1C(=O)O` [Azlocillin sodium salt] gave a growth of 0.222 ± 0.031.
For `O=P(O)(O)C(O)(Cc1cccnc1)P(=O)(O)O` [Risedronic acid monohydrate], the growth was 0.26 ± 0.052.
`O=C(OCCOCCO)c1ccccc1Nc1cccc(C(F)(F)F)c1` [Etofenamate] gave a growth of 0.0543 ± 0.0018.
`CC(=O)O[C@]1(C(C)=O)CC[C@H]2[C@@H]3C=C(Cl)C4=CC(=O)CC[C@]4(C)[C@H]3CC[C@@]21C` [Chlormadinone acetate] gave a growth of 0.109 ± 0.029.
Work on `CC(CN(C)C)CN1c2ccccc2Sc2ccccc21` (stereo not given) [Trimeprazine tartrate] yielded a growth of 0.231 ± 0.019.
